Results reported in PubChem BioAssay AID2599 (Sanford-Burnham Center for Chemical Genomics, 2010).
About 5,800 (1.8%) of roughly 330,000 compounds were called active.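 The calls were made as follows: active = inhibition above about 50% at the single tested dose (limit read from the data); inactive = the rest.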 The full list was thinned out, with actives kept by preference.

Target: Sentrin-specific protease 6 (Homo sapiens) (UniProt Q9GZR1)
Assay: SENP6 protease inhibitors, primary screen, biochemical, luminescence, uHTS (AID 2599);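 also: plate controls were DMSO wells with enzyme for no effect and DMSO wells lacking enzyme for full effect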
Conditions: Recombinant SENP6 catalytic domain, aminoluciferin luminescence; at 10 µM; stronger effect = higher value

Chain of Sentrin-specific protease 6 (Homo sapiens) (Q9GZR1 628-1112 limits assumed): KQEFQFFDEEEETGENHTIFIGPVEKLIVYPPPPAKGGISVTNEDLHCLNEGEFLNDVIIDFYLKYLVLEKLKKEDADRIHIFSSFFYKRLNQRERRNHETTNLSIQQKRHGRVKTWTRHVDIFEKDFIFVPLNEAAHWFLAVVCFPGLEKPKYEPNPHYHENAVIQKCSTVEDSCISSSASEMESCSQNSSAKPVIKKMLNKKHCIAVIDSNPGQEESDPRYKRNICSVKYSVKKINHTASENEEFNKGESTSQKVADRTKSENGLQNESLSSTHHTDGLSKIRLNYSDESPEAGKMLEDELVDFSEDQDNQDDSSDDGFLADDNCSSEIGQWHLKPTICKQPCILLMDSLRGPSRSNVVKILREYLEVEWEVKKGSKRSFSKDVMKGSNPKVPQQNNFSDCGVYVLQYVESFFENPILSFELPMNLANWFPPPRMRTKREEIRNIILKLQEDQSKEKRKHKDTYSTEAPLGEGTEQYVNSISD

Compound	inhibition
Cc1noc(C)c1COc1ccc2ccc(=O)oc2c1	-9.61% (inactive)
O=C(N/N=C/c1ccc(Cl)c(Cl)c1)c1ccc2nc[nH]c2c1	-7.64% (inactive)
O=C(NC1CC1)C1CCCN(C(=O)NC2CCCCC2)C1 (stereo unspecified)	-5.19% (inactive)
O=C1C2C3C=CC(C3)C2C(=O)N1c1ccc(-c2nc3ccccc3c(=O)o2)cc1 (stereo unspecified)	-7.9% (inactive)
CCn1nccc1C(=O)Nc1ccc(S(=O)(=O)NC23CC4CC(CC(C4)C2)C3)cc1	1.42% (inactive)
CC[C@]1(c2ccccc2OC)C(=O)N(C(=O)OC)N1C(=O)OC	0.734% (inactive)
O=C(Nc1ccc(N2CCOCC2)cc1)c1cccc(S(=O)(=O)N2CCOCC2)c1	-0.135% (inactive)
O=C(Nc1ccn(Cc2ccccc2F)n1)c1ccc(COc2ccc(Cl)cc2Cl)o1	25.5% (inactive)
Cc1ccc(-n2cc3ccc([N+](=O)[O-])cc3n2)cc1	86.9% (active)
CC(=O)O[C@H]1c2ccccc2-c2ccccc2[C@@H]1OC(C)=O	8.21% (inactive)
Cc1c(NC(=O)CSCc2ccccc2)cccc1C(=O)O	9.84% (inactive)
Oc1ccc(N=Cc2sc3ccccc3c2Cl)cc1	65.7% (active)
O=C(c1cccs1)N1CCC(c2nc3ccccc3s2)CC1	5.91% (inactive)
CCOCCN(C=O)c1cccc(OC)c1	-10.1% (inactive)
COc1ccc(/C=N/OCc2ccccc2C#N)c(OC)c1	-10.3% (inactive)
Cc1ccc2c(c1)N(CC(=O)N(Cc1ccccn1)Cc1ccco1)C(=O)C(C(C)C)O2 (stereo unspecified)	-1.99% (inactive)
N#Cc1cc([N+](=O)[O-])ccc1NCC1CCCO1 (stereo unspecified)	-15.1% (inactive)
Cc1ccc(S(=O)(=O)N2CCOCC2)cc1C(=O)OC1CCCCC1=O (stereo unspecified)	7.83% (inactive)
O=c1oc2cc(O)ccc2cc1-c1ccc(F)cc1	98% (active)
CC1(C)C=C2[C@H]3CC[C@@H]4[C@@]5(C)CCC(=O)C(C)(C)[C@@H]5CC[C@@]4(C)[C@]3(C)CC[C@@]2(C(=O)O)CC1	12.4% (inactive)
Fc1ccc2nc(N3CCCCC3)sc2c1	89.5% (active)
CCCCN(CC)C(=O)C1CCCN(S(=O)(=O)c2cccc3nsnc23)C1 (stereo unspecified)	8.83% (inactive)
O=C(Nc1sc2c(c1C(=O)O)CCC2)c1ccccc1F	94% (active)
CC(=O)Nc1ccc(S(=O)(=O)Nc2nc3n(n2)C(c2ccccc2)CC(=O)N3)cc1 (stereo unspecified)	-18.6% (inactive)
O=C(Nc1nnc(C2CC2)s1)c1ccccn1	69.2% (active)
CCCCCC(O)(CCN1CCCCC1)c1ccccc1 (stereo unspecified)	5.63% (inactive)
